ChEMBL document CHEMBL3988442, “University of Dundee, Small-Polar-MMV Screening Library” (2021)
Hit rate of the full screen: of about 48,000 compounds, about 13,000 (27%) showed an effect of 50% or more. Some of the results follow.

The compounds below were run on Wolbachia pipientis (assay: Anti-Wolbachia Cell-Based Screen). Conditions: 5 µM.
Format: functional
Set-up: scale not given: in the data most compounds retested in dose-response had high values

| SMILES | Percent Effect [%] |
| --- | --- |
| O=c1cc(N2CCCCC2)cnn1C[C@H](O)CO | 78.69 |
| CCS(=O)(=O)c1ccccc1C(=O)NCC1Cc2ccccc2O1 (stereo not drawn) | -9.446 |
| CCn1nccc1CNC(=O)C1CCCC1 | 10.33 |
| Cc1nc(N2CCC3(CCCNC3=O)C2)nc2c1CCCC2 (stereo not drawn) | 1.379 |
| O=C(CSC1CCCC1)N1CCN(c2ccc(-n3cncn3)nn2)CC1 | 20.49 |
| O=C1CN(C(=O)c2cccc(C(F)(F)F)c2)CC(O)CN1CC1CC1 (stereo not drawn) | 100.3 |
| c1ccc2c(c1)CC(CNCc1ccncc1)(N1CCCCC1)C2 | -2.88 |
| NC(=O)C(NC1CCN(CC2CCCCC2)CC1)c1ccccc1 (stereo not drawn) | -8.499 |
| NC(=O)NC(=O)CCN(Cc1ccccc1)CC1CCOCC1 | -17.87 |
| Cc1noc(C)c1CCC(=O)N[C@@H]1CCC[C@@H](Oc2cccnc2)[C@@H]1O | 114.3 |
| CCC1CN(C(=O)c2ccc(=O)[nH]c2)CCC(=O)N1Cc1ccccc1 (stereo not drawn) | -17.04 |
| CCc1noc(CN(CC)C(=O)c2ccc3ncsc3c2)n1 | -4.547 |
| Cc1c(C(C)NC2CCOCC2)cnn1-c1ccc(F)cc1F (stereo not drawn) | -3.497 |
| Cc1nn(C)cc1CN(C)c1nccc(-c2cn(C)nc2C)n1 | -19.87 |
| Cc1n[nH]c(C)c1CC(=O)N1CCC2(CC1)CN(C)CCN2C | -2.947 |
| CCN1CC(C(=O)NCc2noc(Cc3ccccc3)n2)CCC1=O (stereo not drawn) | -8.005 |
| COc1cc(C(=O)N(C)Cc2nccn2CC(F)(F)F)ccc1C | 111.1 |
| CC(C)N1CCC(CNC(=O)CCc2cc(F)ccc2F)C1 (stereo not drawn) | 16.43 |
| O=C(C1CCC1)N1C(CN2CCOCC2)[C@]2(O)CC[C@H]1CC2 (stereo partly drawn) | 92.68 |
| O=C(c1cc(COc2ccc3c(c2)OCO3)[nH]n1)N1CCCC(O)C1 (stereo not drawn) | -9.09 |
| CCCc1cc(C(=O)N2CCC3(CC2)CN(CCN(C)C)C(=O)O3)no1 | -10.71 |
| Cc1cnn(C2CN(Cc3nc(-c4ccccn4)no3)C2)c1 | 99.99 |
| NC(=O)N1CCc2cc(C(=O)O)c(-c3ccsc3)nc2CC1.O=C(O)C(F)(F)F | -21.16 |
| CC(C1CCN(Cc2ccc(N(C)C)nc2)CC1)N1CCOCC1 (stereo not drawn) | 11.4 |

| SMILES | Percent Effect [%] |
| --- | --- |
| Cc1cc(C(=O)N2CCc3[nH]nc(-c4ccc5c(c4)OCO5)c3C2)no1 | -8.548 |
| CO[C@@H]1CC[C@H]2[C@H]1OCCN2S(=O)(=O)C1CC1 | 111.8 |
| O=C(O)c1cc(S(=O)(=O)Nc2cccc(F)c2F)cc2c1OCCO2 | 134.3 |
| CNc1nc(CNC(=O)Nc2ccccc2-c2noc(C)n2)cs1 | 2.213 |
| O[C@H]1CN(c2nc(-c3ccccc3)no2)C[C@@H]1N1CCOCC1 | 10.35 |
| CC(O)CN1CCc2[nH]nc(C(c3ccccc3)c3ccccc3)c2C1 (stereo not drawn) | 0.8234 |
| COc1cccc(CN2CCN(C(=O)Nc3nc(C)ns3)CC2=O)c1 | -7.215 |
| O=C(c1cncnc1)N1CCCC(c2nccs2)C1 (stereo not drawn) | 117.1 |
| COCCNC(=O)[C@H]1C[C@@H]2CCN(c3ncccn3)C[C@H]2O1.O=C(O)C(F)(F)F | 108.2 |
| O=C(NCCc1ccccn1)NC1CCN(c2ncccn2)CC1 | 4.674 |
| CCNC(=O)C1CCN(c2nccc(C3CCCC3)n2)C1 (stereo not drawn) | -5.882 |
| CC(C)OCCC(=O)Nc1ncn(CC(=O)N2CCCCCC2)n1 | -17.71 |
| COc1cccc(S(=O)(=O)CCNC(C)Cn2cccn2)c1 (stereo not drawn) | -1.101 |
| CCN1CCC2(CN(C(C)=O)CC23CCN(C(=O)N(C)C)CC3)C1=O (stereo not drawn) | -7.709 |
| CC(Cc1ccco1)NC(=O)C1=NN(c2ccccc2)C(=O)CC1 (stereo not drawn) | -5.577 |
| Cc1noc(COCC(=O)Nc2ncccc2Br)n1 | -14.88 |
| CCc1ccccc1C(=O)N1CCCC1CC(=O)c1cnn(C)c1 (stereo not drawn) | 88.86 |
| CCCC(C)CS(=O)(=O)NCc1cccnc1OC (stereo not drawn) | 6.664 |
| CC1=C(CCN2C[C@H](O)[C@@H](N3CCOCC3)C2)C(C)(C)CCC1 | 0.7691 |
| Cc1cnn(C(C)C2CC2)c1NC(=O)c1ccco1 (stereo not drawn) | -0.6057 |
| Cc1ccc(C(=O)N(C)CCOc2ccccc2F)c(=O)[nH]1 | 95.48 |
| Cc1cc(CN(C)c2nc(-c3ccco3)nc3c2CCN(C)CC3)on1 | 70.19 |
| COCC(=O)N1CCN(Cc2nnc(C(C)(C)C)o2)CC1 | -20.23 |
| CC1(C(=O)NCc2ccsc2)CCOCC1 | 107.3 |

| SMILES | Percent Effect [%] |
| --- | --- |
| CC(C)(C)c1cc(C[C@H]2CNCC[C@H]2CC(=O)N2CCCCC2)no1 | 3.52 |
| Cc1cnc(NCc2cnn(C)c2)nc1-c1cnn(C)c1 | 107.4 |
| Fc1ccc(CN2CCO[C@H]3[C@H](OCCN4CCCC4)CC[C@@H]32)cc1.O=C(O)C(F)(F)F.O=C(O)C(F)(F)F | -15.45 |
| CN1CC(c2ccccc2)CC12CCN(C(=O)c1cccnc1)CC2 (stereo not drawn) | -3.135 |
| O=C(O)C(F)(F)F.O=C(O)C(F)(F)F.O=C(c1ccncc1F)N1Cc2nc(CN3CCCCC3)oc2C1 | -18.26 |
| O=C(C1CCC2(CCN(CC3CC3)CC2)O1)N1CCCC1.O=C(O)C(F)(F)F (stereo not drawn) | -8.008 |
| CN1Cc2ccccc2CC2(CCN(c3ncc(F)cn3)CC2)C1=O | -14.24 |
| Cc1cc(N2CCC(O)(CN(C)C(=O)CCN)C2)c2cnccc2n1 (stereo not drawn) | 98.27 |
| O=C(CCc1ccc2c(c1)OCO2)N1CCCC(n2cccn2)C1 (stereo not drawn) | -13.74 |
| CCCc1nc(C)c(C(=O)NCC2CCN(C3CC3)C2)s1 (stereo not drawn) | 9.564 |
| O=C(CCc1ccccc1)N1CCN(C(=O)c2ccc[nH]2)CC1 | 0.009024 |
| Cc1cc(C(=O)N2CC[C@H](N3CCOCC3)[C@H](CCCO)C2)c(C)n1C | -10.4 |
| N#CC1COCCN1C(=O)c1cccc2cc[nH]c12 (stereo not drawn) | 105.1 |
| Cc1ccc(CN(C)C(=O)Cn2nc(-c3ccc(F)cc3)oc2=O)cc1 | -26.69 |
| COc1ccc(-c2noc(CN3CCOCC3C)n2)cc1OC (stereo not drawn) | -3.831 |
| CCN1C(=O)CC[C@]12CC[C@@H](NC(=O)c1cc(C)on1)CC2 | -41.62 |
| O=C(CCN1CCCC1c1ccccn1)N1CCc2ccccc2C1 (stereo not drawn) | 1 |
| CN(C)C(=O)CN1CCC2(CCCN(Cc3ccoc3)C2)C1=O (stereo not drawn) | -23.42 |
| CCCS(=O)(=O)N1CCC2(CCCC(=O)N2C)CC1 | -27.87 |
| Cc1ccc(-n2cc(CN3CCOCC(CN(C)C)C3)cn2)cc1C (stereo not drawn) | -29.82 |
| O=C(Cn1ccnc1)N1C[C@@H]2CC[C@H](Oc3ccccc3Cl)[C@@H]2C1 | -8.109 |
| CCn1nc2c(cc1=O)CN(Cc1nc(CCOC)no1)CC2 | -7.437 |
| COc1cccc(Nc2nc(C3CCCNC3)c3ccccn23)c1.Cl (stereo not drawn) | 104.7 |
| Cc1noc(C)c1CN1CC2(CCCCN2c2cncnc2)CC1=O (stereo not drawn) | 1.289 |

| SMILES | Percent Effect [%] |
| --- | --- |
| CC1CN(C(=O)c2ccnc(-n3cncn3)c2)c2ccccc2S1 (stereo not drawn) | -6.511 |
| O=C(Cc1cc(-c2ccc3c(c2)OCO3)on1)NC1CCCC1 | -5.202 |
| Cc1ccccc1N1CCN(C(=O)CC(C)C)CC1 | -38.06 |
| Cc1ncc(CN2CCC(c3ccnn3C)CC2)n1-c1ccccc1 | 4.232 |
| CN1CCC(N[C@@H]2CO[C@H](CNC(=O)c3cccs3)[C@H]2O)CC1 | -3.68 |
| CO[C@H]1CN(S(=O)(=O)c2ccc(F)cc2)C[C@@]12CCCO2 | 187.7 |
| O=c1ccc2c([nH]1)CCC(NS(=O)(=O)C1CC1)C2 (stereo not drawn) | 112.2 |
| CCC(=O)N1CCC2(CC1)CC(CC(N)=O)c1ccc(F)cc12 (stereo not drawn) | 3.39 |
| CCN(C)S(=O)(=O)N1CCCC(c2nc(-c3ccccc3)c[nH]2)C1 (stereo not drawn) | -1.843 |
| Cl.Cl.Fc1cccc(-c2c[nH]c(C3CCCN3)n2)c1 (stereo not drawn) | -26.74 |
| COc1cccn(Cc2nnc(-c3cccnc3)o2)c1=O | -29.57 |
| COc1cccc(C2CCN2C(=O)c2cc(C(C)C)on2)c1 (stereo not drawn) | 21.92 |
| Cc1cnc(C2CCCN(C(=O)c3c[nH]c(=O)[nH]c3=O)C2)s1 (stereo not drawn) | 107.7 |
| Cc1cnn(C(C)C2CC2)c1NC(=O)c1ccc(Cn2cnnn2)cc1 (stereo not drawn) | 7.746 |
| NCCC(=O)N1CCC2(CC1)CN(C(=O)Cc1ccc(Cl)cc1)CCO2 | 115.1 |
| COCCN1CCCC2(CCN(c3nccnc3N(C)C)C2)C1=O (stereo not drawn) | -5.787 |
| O=C(c1c[nH]c(=O)[nH]1)N1CCCC2(CCC(=O)N(C3CCCC3)C2)C1 (stereo not drawn) | 5.666 |
| COCC(=O)N1CC[C@@H]2O[C@@H](COCC3CCOCC3)CC[C@@H]21 | -13.21 |
| CCN1CCOCC12CCN(C(=O)C1CCC1)CC2.O=C(O)C(F)(F)F | 107.9 |
| COc1ccc(OC)c(CNCc2c(C)nc3sc(C)cn23)c1 | 17.49 |
| Cc1cccc(NC(=O)CNC(=O)c2ccccc2F)c1 | -4.999 |
